Reference: PubChem BioAssay (Tox21)
Inconclusive results are not listed. Active and inactive are the calls of the source. The call rests on the fitted dose curve.

target: Thyrotropin receptor (Homo sapiens) (UniProt P16473); assay: qHTS assay to identify small molecule antagonists of the thyroid stimulating hormone receptor (TSHR) signaling pathway (AID 1259385); details: TSHR-HEK293 cAMP HTRF, TSH-stimulated antagonist mode; series mostly up to 92.4 µM; activity change, negative = inhibition: at the top concentration; further: nearly all actives have a fitted effect of over 20% in size
Sequence (P16473 whole entry, looked up): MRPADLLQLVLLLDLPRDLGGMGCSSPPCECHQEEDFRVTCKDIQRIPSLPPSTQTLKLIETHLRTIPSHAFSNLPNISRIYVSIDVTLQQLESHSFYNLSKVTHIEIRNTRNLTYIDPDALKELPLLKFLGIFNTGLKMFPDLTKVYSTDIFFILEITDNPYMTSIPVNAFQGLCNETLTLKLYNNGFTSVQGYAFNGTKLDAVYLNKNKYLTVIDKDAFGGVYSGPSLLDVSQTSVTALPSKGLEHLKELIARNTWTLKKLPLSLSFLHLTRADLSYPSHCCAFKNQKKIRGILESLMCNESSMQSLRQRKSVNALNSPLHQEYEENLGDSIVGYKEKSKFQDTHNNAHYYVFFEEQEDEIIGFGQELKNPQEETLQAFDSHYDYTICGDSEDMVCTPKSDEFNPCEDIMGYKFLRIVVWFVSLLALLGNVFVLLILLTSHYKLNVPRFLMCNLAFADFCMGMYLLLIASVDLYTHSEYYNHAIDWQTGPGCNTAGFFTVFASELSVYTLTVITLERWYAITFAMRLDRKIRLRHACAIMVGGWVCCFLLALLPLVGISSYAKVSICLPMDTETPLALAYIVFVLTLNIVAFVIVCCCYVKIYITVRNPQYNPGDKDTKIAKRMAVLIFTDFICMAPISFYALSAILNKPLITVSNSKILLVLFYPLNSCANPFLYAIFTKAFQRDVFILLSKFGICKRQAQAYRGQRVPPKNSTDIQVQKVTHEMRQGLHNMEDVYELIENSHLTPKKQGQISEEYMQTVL
How it was run: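 TSHR-HEK293 cells (800/well) plated 18 h, then compounds with Ro20-1724 and TSH at 1.5 ng/mL final, 30 min at room temperature. cAMP quantified by HTRF (cAMP-d2/anti-cAMP-cryptate, 1 h); 15 concentrations in triplicate.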
On the % scale 0 is the no-effect control and ±100 the full control effect.

Row | SMILES | activity change, negative = inhibition
1 | CON(C)C(=O)Nc1ccc(Br)c(Cl)c1 | 1.93% (inactive)
2 | CON(C)C(=O)Nc1ccc(Br)cc1 | 2.74% (inactive)
3 | ClCCCCCCCl | -1.12% (inactive)
4 | CNC(=O)Oc1cc(C)c(N(C)C)c(C)c1 | -4.49% (inactive)
5 | CCOC(=O)COc1ccc(Cl)cc1Cl | -8.17% (inactive)
6 | C[C@@H](N)[C@@H](O)c1ccccc1 | 0.992% [at 42.5 µM] (inactive)
7 | CC(=NC#N)N(C)Cc1ccc(Cl)nc1 | 1.23% (inactive)
8 | CCC(=O)OC1(c2ccccc2)CCN(C)CC1 | -0.0644% (inactive)
9 | BrCCc1ccccc1 | 4.78% (inactive)
10 | CCC1(c2cccc(O)c2)CCCCN(C)C1 (centres undefined) | -0.636% [at 42.5 µM] (inactive)
11 | CCCCS(=O)(=O)Cl | 0.474% (inactive)
12 | O=C(O)CBr | -0.672% (inactive)
13 | CCCC(C)(COC(N)=O)COC(N)=O | 1.27% (inactive)
14 | COC1=CC(=O)O[C@@H](/C=C/c2ccccc2)C1 | -1.14% (inactive)
15 | CC(Cl)(Cl)Cl | -0.243% (inactive)
16 | C=CCN1CC[C@]23CCCC[C@H]2[C@H]1Cc1ccc(O)cc13 | 3.9% [at 42.5 µM] (inactive)
17 | CCOC(=O)C(SP(=S)(OC)OC)c1ccccc1 (centres undefined) | -0.285% (inactive)
18 | O=c1[nH]c2ccccc2o1 | 3.19% (inactive)
19 | O=C(O)C(F)(F)C(F)(F)C(F)(F)C(F)(F)C(F)(F)C(F)(F)F | 0.055% (inactive)
20 | Cl/C=C/CCl | -1.36% (inactive)
21 | CCC(=O)c1ccc(Cl)cc1 | -1.07% (inactive)
22 | CCN1CCCC1CNC(=O)C(O)(c1ccccc1)c1ccccc1 (centres undefined) | -6.54% [at 42.5 µM] (inactive)
23 | N#CC(Br)(Br)C(N)=O | -0.266% (inactive)
24 | O=[N+]([O-])c1cccc(CCl)c1 | 2.23% (inactive)
25 | CC(C)c1ccc(O)cc1 | 2.73% (inactive)
26 | CC(C)(C)C(=O)C(Cl)Cl | 0.454% (inactive)
27 | CCOC(=O)N(C)N=O | 1.58% (inactive)
28 | [P]#[In] | 0.863% (inactive)
29 | c1ccc2c(c1)CCNC2 | 0.41% (inactive)
